Our source for the outcome and AC50 values is PubChem BioAssay (EPA / NIEHS).

Calls of active or inactive are those of the source. The calls were made as follows: active = hit-call score of the fitted dose curve at least 0.9, where 1 is the maximum; inactive = score below 0.9.

The assay can be described thus: CEETOX_H295R_ANDR_noMTC: CeeTox H295R High-throughput Steroidogenesis Assay for Androstenedione (ANDR), maximum tolerated concentration (MTC) filtered results only (AID 2283915). Conditions: actives raise or lower the signal. In a few lines: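 H295R cells, passage 10 or below, prestimulated 48 h with 10 uM forskolin, then exposed 48 h to chemical in 0.1% DMSO. Medium androstenedione extracted with MTBE, quantified by HPLC-MS/MS; concentrations not MTC-filtered; bidirectional fit versus DMSO.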

As to `N#Cc1ccc(C(c2ccc(C#N)cc2)n2cncn2)cc1`, the call was inactive.

Turning to `COc1ccc(C(=O)/C(Br)=C\C(=O)O)cc1`, the AC50 is 39.2 µM (active).
